# TGFb inhibitor = qHTS for Inhibitors of TGF-b; HepG2 CAGA-GFP TGF-b/SMAD3 reporter, GFP fluorescence, 18 h; TGF-beta stimulated, 500 pg/mL final; Potency, µM (titrated, usually from 46.1 µM), most hits filed as inhibitors; hit rate 1.2% among 410,000; further: nearly all actives have a fitted effect of over 65% in size
#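 Cell-based qHTS in HEPG2 carrying a CAGA-GFP Smad reporter; compounds added before 500 pg/mL final TGF-beta, 18 h incubation at 37 degrees C, GFP fluorescence quantified per cell by imaging cytometry.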
# ATXN2 expr inh = Primary qHTS for Inhibitors of ATXN expression; HEK-293 ATXN2-luciferase reporter, luminescence, 24 h; Potency, µM (top dose mostly 57 µM), actives largely listed as inhibitors; hit rate 0.72% among 360,000; AID 1745845, 2022; further: nearly all actives have a fitted effect of over 55% in size
#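 ATXN2-luciferase reporter cells (luciferase flanked by upstream and downstream ATXN2 gene portions) were treated 24 h at 37 °C with compounds at up to 57 uM. SteadyGlo luminescence gave expression; GF-AFC fluorescence gave viability.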
# Gal4-VP16 FLuc = VP16 counterscreen qHTS for inhibitors of ROR gamma transcriptional activity. hit rate 3.5% among 310,000. Drosophila S2 Gal4-VP16 UAS-luciferase, luminescence, 20 h. AID 2546, 2010. Potency, µM (titrated, usually from 53.6 µM), hits mostly inhibitors;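 further: Gal4-VP16 expression switched on by copper sulfate through the metallothionein promoter; nearly all actives have a fitted effect of over 50% in size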
# RORg inh = qHTS for inhibitors of ROR gamma transcriptional activity. Nuclear receptor ROR-gamma (Mus musculus), P51450. Drosophila S2 Gal4-RORgamma UAS-luciferase reporter, 20 h. Potency, µM (doses to about 53.6 µM), usual class: inhibitors. hit rate 5.4% among 310,000. AID 2551, 2010; further: nearly all actives have a fitted effect of over 60% in size
# Target sequence (P51450 whole entry, looked up, the tested form may be a part): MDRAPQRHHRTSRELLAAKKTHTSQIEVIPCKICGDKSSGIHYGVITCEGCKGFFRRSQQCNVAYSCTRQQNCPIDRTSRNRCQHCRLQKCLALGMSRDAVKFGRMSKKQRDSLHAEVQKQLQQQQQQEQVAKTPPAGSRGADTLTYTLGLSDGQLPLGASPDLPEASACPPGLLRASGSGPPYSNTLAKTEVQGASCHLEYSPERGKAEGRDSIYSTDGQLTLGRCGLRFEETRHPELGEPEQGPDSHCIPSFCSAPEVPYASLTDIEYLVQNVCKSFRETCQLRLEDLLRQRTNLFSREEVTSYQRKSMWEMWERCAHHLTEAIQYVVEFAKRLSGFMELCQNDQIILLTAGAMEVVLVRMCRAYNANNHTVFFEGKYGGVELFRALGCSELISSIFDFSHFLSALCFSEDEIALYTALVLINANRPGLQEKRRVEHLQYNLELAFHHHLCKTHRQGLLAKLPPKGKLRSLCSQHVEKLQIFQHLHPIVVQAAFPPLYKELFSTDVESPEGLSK
#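 Luminescence from a UAS-regulated Photinus luciferase reporter in stably transfected Drosophila Schneider cells is measured; decreased signal marks ROR gamma inhibition. Fusion expression is induced by 700 uM copper sulfate for 20 hr.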
# HepG2 tox-1 = qHTS for Inhibitors of TGF-b: Cytotox Counterscreen. HepG2 CAGA-GFP viability, ATP luminescence, 18 h. Potency, µM (series often up to 46.1 µM), actives largely listed as cytotoxic. hit rate 0.76% among 410,000
#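 HepG2 CAGA-GFP cells (1000/well, DMEM with 1% FBS) received compound, then TGF-beta at 500 pg/mL final, and were incubated 18 hours at 37 degrees C. Viability was read by CellTiter-Glo luminescence. Media-only wells were set as complete cell-killing and DMSO as no toxicity.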
# S2 tox = Viability Counterscreen for Primary qHTS for Inhibitors of ATXN expression; hit rate 0.49% among 400,000; S2 cells (HEK-293 line with an ATXN2-luciferase reporter) viability, CellTiter-Fluor protease fluorescence, 24 h; Potency, µM (titrated, usually from 56.7 µM), most hits filed as cytotoxic; further: nearly all actives have a fitted effect of over 40% in size
# TGFb confirm = qHTS for Inhibitors of TGF-b: Confirmation of Cherry Picks. Potency, µM (series often up to 46.1 µM), most hits filed as inhibitors. hit rate 63% among 1,600. HepG2 CAGA-GFP TGF-b reporter, GFP fluorescence, 18 h; cells stimulated with TGF-beta, 500 pg/mL. shares compounds with TGFb inhibitor. AID 720534, 2013; further: nearly all actives have a fitted effect of over 65% in size
# HepG2 tox-2 = qHTS for Inhibitors of TGF-b: Cytotox Counterscreen for Cherry Picks. shares compounds with TGFb inhibitor. HepG2 CAGA-GFP viability, ATP luminescence, 18 h; cells stimulated with TGF-beta, 500 pg/mL. Potency, µM (series often up to 46.1 µM), hits mostly inhibitors. hit rate 27% among 1,600. AID 720535, 2013; further: nearly all actives have a fitted effect of over 70% in size
# TGFb CCL64 inh = qHTS for Inhibitors of TGF-b: CCL64 Cells Orthogonal Assay for Cherry Picks; hit rate 41% among 1,600; CCL64 CAGA-GFP reporter, TGF-b stimulated, GFP fluorescence, 18 h; shares compounds with TGFb inhibitor; Potency, µM (highest dose often 46.1 µM), most hits filed as inhibitors; further: nearly all actives have a fitted effect of over 65% in size
# COP TGFb inh = qHTS for Inhibitors of TGF-b: Hit Validation in HepG2 Cells using COP promoter; shares compounds with TGFb inhibitor; HepG2 COP-GFP TGF-b reporter, GFP fluorescence, 18 h; cells stimulated by added recombinant TGF-beta; Potency, µM (doses to about 46.1 µM), actives largely listed as inhibitors; hit rate 3% among 1,600; AID 720537, 2013; further: nearly all actives have a fitted effect of over 70% in size
# A number is an active result; n = inactive; u = inconclusive; x = no result shown; ! = not confirmed by another sample; [ ] = dose if it differs, or a comment. In the library only some 6.3% were active in any assay of this set; here they are far more common. The call rests on the fitted dose curve; in most records, active means well fitted curve in the direction sought with a large enough effect; inconclusive means small, poorly fitted or top-dose-only effect, or another doubt; inactive means no such curve, though single readings can be large; an effect the other way counts as inactive or inconclusive.
SMILES,TGFb inhibitor,ATXN2 expr inh,Gal4-VP16 FLuc,RORg inh,HepG2 tox-1,S2 tox,TGFb confirm,HepG2 tox-2,TGFb CCL64 inh,COP TGFb inh
CC(C)C[C@H](NC(=O)c1nc[nH]c1C(=O)N[C@@H](CCCCNC(=O)OC(C)(C)C)C(=O)OC(C)(C)C)C(=O)OC(C)(C)C,17.8µM,n,11.2µM,5.01µM,n,u,8.2µM,n,20.6µM,n
C#CCn1cnc2c(cnn2-c2ccc(F)cc2)c1=O,n,n,x,x,n,n,x,x,x,x
CC(C)(C)c1csc(NC(=O)c2c(F)c(F)c(F)c(F)c2F)n1,n,x,x,x,n,u,x,x,x,x
Cc1ccc(OC(C)C(=O)Nc2ccncc2)cc1C (configuration not stated),10µM,u,u,n[1.91 µM],n,n,u,u,n,n
O=C(c1ccc(-c2ccccc2)cc1)c1ccc([N+](=O)[O-])cc1,x,x,n,n,x,x,x,x,x,x
COc1ccc(C[C@@H]2OC3(C=CC(=O)C=C3)O[C@H]2Cc2ccc(OC)cc2)cc1,2.8µM,u,x,x,11µM,x,2.3µM,2.6µM,0.82µM,u
OC[C@H]1O[C@H](n2cnc3c(NC4CCCC4)nc(Cl)nc32)[C@@H](O)[C@@H]1O,x,x,n,n,x,x,x,x,x,x
O=C1CS(=O)(=O)N(Cc2ccc(F)cc2)c2ccccc21,u,n,x,x,n,n,x,x,x,x
S=C(NCCCc1cnc[nH]1)NCCCN(Cc1ccc(Cl)cc1)c1ccc(-c2ccccc2)cn1,u,x,x,x,n,x,x,x,x,x
COc1ccc(NC(=O)c2sc3nc(C)c(C(=O)Nc4ccc(C)cc4C)c(-c4cccs4)c3c2N)cc1,n,n,x,x,n,n,x,x,x,x
C=CCn1c(COc2ccccc2F)nnc1SCC(=O)Nc1cc2oc3ccccc3c2cc1OC,u,n,n,u,n,n,u,n,u,n
COc1cccc2c1C(=O)c1c(O)c3c(c(O)c1C2=O)CC(O)(C(C)=O)CC3OC1CC(N(C)C)C(O)C(C)O1 (configuration not stated),0.79µM,u,x,x,n,u,0.26µM,0.33µM,1µM,u
CC(C)C[C@H]1CN=C(Nc2ccccc2)N1CCc1ccc(F)cc1,8.9µM,n,x,x,n,n,7.3µM,u,18µM,n
Cn1cc([N+](=O)[O-])c(C(=O)Nc2sc3c(c2C#N)CCC3)n1,8.9µM,x,n,n,n,n,13µM,7.3µM,n,n
O=C(Nc1ccc(F)cc1)Nc1csc2ccccc12,14.1µM,n,n,n,n,n,u,u,u,n
CC(=O)Nc1ccc2ccccc2c1,n,n,n,n,n,n,x,x,x,x
O=C1NC(c2cccc3ccccc23)Nc2ccccc21 (configuration not stated),3.5µM,n,x,x,n,u,2.6µM,u,6.5µM,n
C=C1C=C(C(F)F)n2ncc(C(=O)Nc3cccc(CC)c3)c2N1,n,x,x,x,n,x,x,x,x,x
CCC[C@H]1NC(=O)[C@H](C)N(C)C(=O)C(C)(C)C(=O)C(C)NC(=O)[C@H](Cc2ccc(OC)cc2)N(C)C(=O)[C@H](C(C)C)N(C)C(=O)CNC(=O)[C@H](CC(C)C)N(C)C(=O)CNC(=O)[C@H]([C@@H](C)CC)OC(=O)[C@H]1C (some centres not stated),1.1µM,u,x,x,n,u,0.37µM,u,0.29µM,n
CCC(=O)OC1(C(=O)CCl)[C@@H](C)C[C@H]2[C@@H]3CCC4=CC(=O)C=C[C@]4(C)[C@@]3(F)[C@@H](O)C[C@@]21C (some centres not stated),n,n,x,x,n,n,x,x,x,x
C=CCNC(=S)N/N=C(\C)c1ccccn1,2.82µM,n,0.112µM,0.0282µM,n,x,10.3µM,u,1.3µM,n
CC(=O)N1CCN(c2ccc(NC(=S)NC(=O)COc3ccc(C(C)(C)C)cc3)cc2)CC1,u,n,u,n[10 µM],n,n,4.61µM,u,n,n
CN(C)C(=O)c1cccc(-c2cc(NC=O)c3ncc(-c4ccc(F)cc4)n3c2)c1,8.9µM,n,x,x,n,n,5.2µM,n,u,n
O=S(=O)(NCCOc1ccccc1Cl)c1ccc2oc3ccccc3c2c1,15.8µM,n,x,x,n,n,18.4µM,u,u,n
O=C(Nc1cccc(C(F)(F)F)c1)C1Cc2c(-c3ccc(Cl)cc3)ccnc2O1 (configuration not stated),8.9µM,n,x,x,n,u,u,u,u,n
SMILES,TGFb inhibitor,ATXN2 expr inh,Gal4-VP16 FLuc,RORg inh,HepG2 tox-1,S2 tox,TGFb confirm,HepG2 tox-2,TGFb CCL64 inh,COP TGFb inh
COc1ccc([C@H]2CC(=O)C=C(c3ccccc3)C2)cc1OC,n,n,x,x,n,n,x,x,x,x
O=C(/C=C/c1cccc([N+](=O)[O-])c1)c1ccc([N+](=O)[O-])o1,1.3µM,u,x,x,4.5µM,3.5µM,2.9µM,8.2µM,1.6µM,u
CC(C)(C)c1ccc(Cn2nnc3c(=O)[nH]c(C4CCN(C(=O)c5ccco5)CC4)nc32)cc1,13µM,n,n,n,n,n,18µM,u,n,n
COc1cccc(CNc2ncnc3sc(C(=O)N4CC5CCC4C5)c(C)c23)c1OC (configuration not stated),x,x,x,x,x,n,x,x,x,x
Cc1ccccc1/C=C/C(=O)c1ccc([N+](=O)[O-])o1,3.2µM,13µM,x,x,n,13µM,3.3µM,6.5µM,4.1µM,u
Cc1ccc2nc3c(c(Nc4ccc5c(c4)OCCO5)c2c1)CCC3,3.5µM,n,u,n,n,u,u,u,u,n
CCC(=O)NC(c1ccc(OC)cc1)c1cc(Cl)c2cccnc2c1O (configuration not stated),7.94µM,u,n,n,n,n,n,u,8.2µM,n
Cc1ccccc1NC(=S)NC(NC(=O)COc1ccccc1)C(Cl)(Cl)Cl (configuration not stated),n,n,n,u,n,n,x,x,x,x

# Assay outcomes: PubChem BioAssay, National Center for Advancing Translational Sciences (NCATS)
